# Results taken from paper PMC7862700, “An all-to-all approach to the identification of sequence-specific readers for epigenetic DNA modifications on cytosine”.
# Columns and labels:
# Assay in all cases: DAPPL (digital affinity profiling via proximity ligation, sequencing); 10 mM Tris-HCl pH 7.5, 50 mM NaCl, 1 mM DTT, 4% glycerol, room temperature, 30 min; GST-TFs on glutathione beads, 16-mer random dsDNA library, 0.1% formaldehyde crosslink after washing; high values mean tight binding
# Conditions in all cases: protein: recombinant; tags: N-terminal GST; dsDNA, one strand shown
# ELK1 = molecular target: T1, ELK1 (Homo sapiens, UniProt P19419 1-428)
# T1 sequence: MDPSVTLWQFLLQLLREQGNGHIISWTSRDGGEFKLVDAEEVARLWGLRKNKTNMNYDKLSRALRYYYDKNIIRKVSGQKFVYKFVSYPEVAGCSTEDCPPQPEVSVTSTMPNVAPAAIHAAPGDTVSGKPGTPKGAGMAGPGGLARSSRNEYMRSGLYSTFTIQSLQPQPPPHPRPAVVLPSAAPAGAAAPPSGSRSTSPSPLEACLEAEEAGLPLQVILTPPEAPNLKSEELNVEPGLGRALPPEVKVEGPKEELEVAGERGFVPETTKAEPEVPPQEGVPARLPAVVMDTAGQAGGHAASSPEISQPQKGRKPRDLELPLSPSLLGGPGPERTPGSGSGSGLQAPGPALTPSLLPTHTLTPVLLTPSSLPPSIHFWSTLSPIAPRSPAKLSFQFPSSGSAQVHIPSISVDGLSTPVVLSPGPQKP
# Method in brief: (§1)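 The binding signal reported is, for every hexamer, its read frequency for a factor over its read frequency for the tag-only sample. Reads came from pools of yeast-expressed, GST-fused human transcription factors on glutathione beads, barcoded with DNA and mixed with that sample, which were incubated with 200 nmole of a random double-stranded 16-mer DNA library in Tris/NaCl/DTT/glycerol buffer at room temperature for 30 min. After washing, the pools were crosslinked with 0.1% formaldehyde, proximity-ligated with BsaI/T4 ligase for 1 h at 37 °C, PCR-amplified and sequenced on an Illumina NextSeq500.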
# GABPA = molecular target: T2, GABPA (Homo sapiens, UniProt Q06546 1-454)
# T2 sequence: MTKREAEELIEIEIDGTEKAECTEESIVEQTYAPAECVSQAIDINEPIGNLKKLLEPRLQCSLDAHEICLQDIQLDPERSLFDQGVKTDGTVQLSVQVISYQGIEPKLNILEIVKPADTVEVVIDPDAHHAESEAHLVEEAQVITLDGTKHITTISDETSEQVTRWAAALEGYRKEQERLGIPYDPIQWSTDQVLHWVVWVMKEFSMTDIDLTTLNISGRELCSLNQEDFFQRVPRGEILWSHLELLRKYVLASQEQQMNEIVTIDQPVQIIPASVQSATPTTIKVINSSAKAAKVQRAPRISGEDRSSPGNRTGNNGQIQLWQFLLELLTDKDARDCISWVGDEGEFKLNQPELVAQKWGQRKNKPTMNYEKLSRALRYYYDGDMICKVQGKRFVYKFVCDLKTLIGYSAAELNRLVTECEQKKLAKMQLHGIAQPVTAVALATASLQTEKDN
# Method in brief: as §1
# ERG = molecular target: T3, ERG (Homo sapiens, UniProt P11308 1-479)
# T3 sequence: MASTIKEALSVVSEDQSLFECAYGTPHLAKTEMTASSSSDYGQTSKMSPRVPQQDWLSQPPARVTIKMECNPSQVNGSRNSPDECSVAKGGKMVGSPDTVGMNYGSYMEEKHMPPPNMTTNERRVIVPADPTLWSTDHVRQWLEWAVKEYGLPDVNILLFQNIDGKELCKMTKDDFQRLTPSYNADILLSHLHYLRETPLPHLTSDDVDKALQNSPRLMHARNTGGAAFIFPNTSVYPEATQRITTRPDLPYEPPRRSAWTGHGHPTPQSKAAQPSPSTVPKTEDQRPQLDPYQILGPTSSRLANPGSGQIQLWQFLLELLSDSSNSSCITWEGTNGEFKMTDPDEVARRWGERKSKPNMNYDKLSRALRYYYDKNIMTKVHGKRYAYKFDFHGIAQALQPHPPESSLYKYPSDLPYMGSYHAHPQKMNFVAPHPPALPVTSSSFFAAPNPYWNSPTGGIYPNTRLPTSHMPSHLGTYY
# Method in brief: as §1
# ELF1 = ELF1 (Homo sapiens, UniProt P32519 1-619)
# Chain of ELF1 (P32519 whole entry): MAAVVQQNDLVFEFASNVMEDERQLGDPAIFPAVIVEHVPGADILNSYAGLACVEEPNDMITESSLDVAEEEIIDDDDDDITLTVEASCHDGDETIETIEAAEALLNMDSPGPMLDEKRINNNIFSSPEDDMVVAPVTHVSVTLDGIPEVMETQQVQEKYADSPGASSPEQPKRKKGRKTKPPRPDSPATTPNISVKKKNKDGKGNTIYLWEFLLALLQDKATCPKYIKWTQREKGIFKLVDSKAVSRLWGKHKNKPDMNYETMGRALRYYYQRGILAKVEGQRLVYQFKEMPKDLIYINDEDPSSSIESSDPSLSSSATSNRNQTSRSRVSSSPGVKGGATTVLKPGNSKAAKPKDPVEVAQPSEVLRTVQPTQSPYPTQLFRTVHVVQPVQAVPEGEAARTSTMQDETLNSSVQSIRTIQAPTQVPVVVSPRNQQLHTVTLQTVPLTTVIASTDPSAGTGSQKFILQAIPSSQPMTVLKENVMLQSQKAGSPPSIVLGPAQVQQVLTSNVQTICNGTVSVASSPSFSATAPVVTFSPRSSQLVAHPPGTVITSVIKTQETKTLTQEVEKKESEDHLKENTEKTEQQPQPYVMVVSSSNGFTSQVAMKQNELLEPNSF
# Method in brief: as §1
# EHF = molecular target: T4, EHF (Homo sapiens, UniProt Q9NZC4 1-300)
# T4 sequence: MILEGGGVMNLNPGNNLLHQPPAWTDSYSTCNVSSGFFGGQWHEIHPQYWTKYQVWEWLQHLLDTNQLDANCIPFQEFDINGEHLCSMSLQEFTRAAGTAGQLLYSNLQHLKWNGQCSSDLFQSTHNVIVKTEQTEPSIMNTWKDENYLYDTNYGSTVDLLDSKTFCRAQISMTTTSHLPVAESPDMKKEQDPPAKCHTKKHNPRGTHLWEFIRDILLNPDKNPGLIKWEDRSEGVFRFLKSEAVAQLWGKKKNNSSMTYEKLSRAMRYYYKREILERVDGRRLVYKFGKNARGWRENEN
# Method in brief: as §1
# SPIB = SPIB (Homo sapiens, UniProt Q01892 1-262)
# Chain of SPIB (Q01892 whole entry): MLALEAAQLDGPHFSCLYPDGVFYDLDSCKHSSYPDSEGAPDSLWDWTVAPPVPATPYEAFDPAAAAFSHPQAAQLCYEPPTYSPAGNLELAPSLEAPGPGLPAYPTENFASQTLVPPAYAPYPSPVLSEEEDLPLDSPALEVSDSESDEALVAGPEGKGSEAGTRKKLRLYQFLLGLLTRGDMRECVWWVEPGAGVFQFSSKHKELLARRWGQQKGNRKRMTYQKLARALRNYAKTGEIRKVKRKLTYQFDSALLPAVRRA
# Method in brief: as §1
# FEV = molecular target: T5, FEV (Homo sapiens, UniProt Q99581 1-238)
# T5 sequence: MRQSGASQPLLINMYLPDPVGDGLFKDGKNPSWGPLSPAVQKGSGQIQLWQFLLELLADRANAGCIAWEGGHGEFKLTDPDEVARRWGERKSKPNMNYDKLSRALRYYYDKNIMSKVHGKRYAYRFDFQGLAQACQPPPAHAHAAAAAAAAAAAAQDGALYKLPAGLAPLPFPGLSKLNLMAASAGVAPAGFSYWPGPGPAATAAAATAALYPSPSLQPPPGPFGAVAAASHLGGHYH
# Method in brief: as §1
# ETV5 = ETV5 (Homo sapiens, UniProt P41161 1-510)
# Chain of ETV5 (P41161 whole entry): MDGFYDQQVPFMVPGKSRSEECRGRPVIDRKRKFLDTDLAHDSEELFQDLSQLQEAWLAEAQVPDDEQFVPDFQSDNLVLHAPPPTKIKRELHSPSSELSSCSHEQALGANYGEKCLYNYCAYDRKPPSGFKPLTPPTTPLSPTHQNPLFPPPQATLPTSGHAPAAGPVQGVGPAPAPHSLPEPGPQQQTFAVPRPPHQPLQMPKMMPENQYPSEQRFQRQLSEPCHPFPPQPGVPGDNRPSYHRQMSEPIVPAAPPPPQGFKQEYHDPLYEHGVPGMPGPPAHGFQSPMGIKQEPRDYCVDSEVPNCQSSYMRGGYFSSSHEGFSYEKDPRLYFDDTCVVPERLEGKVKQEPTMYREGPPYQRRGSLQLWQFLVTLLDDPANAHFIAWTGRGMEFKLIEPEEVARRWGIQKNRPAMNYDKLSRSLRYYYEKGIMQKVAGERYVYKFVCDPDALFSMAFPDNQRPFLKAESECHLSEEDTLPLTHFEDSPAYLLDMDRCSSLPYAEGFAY
# Method in brief: as §1
# ELF4 = ELF4 (Homo sapiens, UniProt Q99607 1-663)
# Chain of ELF4 (Q99607 whole entry): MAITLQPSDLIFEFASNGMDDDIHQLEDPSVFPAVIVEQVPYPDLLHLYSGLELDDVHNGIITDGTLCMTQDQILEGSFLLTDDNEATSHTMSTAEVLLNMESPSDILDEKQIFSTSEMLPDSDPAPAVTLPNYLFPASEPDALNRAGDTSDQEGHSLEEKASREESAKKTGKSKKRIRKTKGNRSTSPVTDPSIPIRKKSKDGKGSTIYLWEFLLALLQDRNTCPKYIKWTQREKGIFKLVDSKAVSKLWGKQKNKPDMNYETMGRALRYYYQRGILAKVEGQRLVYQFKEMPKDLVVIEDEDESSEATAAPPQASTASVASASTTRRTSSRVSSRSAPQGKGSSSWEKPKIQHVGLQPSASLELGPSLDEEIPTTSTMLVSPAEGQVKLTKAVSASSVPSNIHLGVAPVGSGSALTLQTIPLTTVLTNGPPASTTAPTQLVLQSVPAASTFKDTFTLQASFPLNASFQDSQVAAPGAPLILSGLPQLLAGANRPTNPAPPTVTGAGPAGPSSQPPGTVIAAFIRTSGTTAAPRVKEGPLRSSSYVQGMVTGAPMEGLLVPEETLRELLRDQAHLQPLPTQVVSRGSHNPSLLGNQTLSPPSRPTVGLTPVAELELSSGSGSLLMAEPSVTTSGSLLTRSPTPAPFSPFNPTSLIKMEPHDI
# Method in brief: as §1
# ETV2 = molecular target: T6, ETV2 (Homo sapiens, UniProt O00321 1-342)
# T6 sequence: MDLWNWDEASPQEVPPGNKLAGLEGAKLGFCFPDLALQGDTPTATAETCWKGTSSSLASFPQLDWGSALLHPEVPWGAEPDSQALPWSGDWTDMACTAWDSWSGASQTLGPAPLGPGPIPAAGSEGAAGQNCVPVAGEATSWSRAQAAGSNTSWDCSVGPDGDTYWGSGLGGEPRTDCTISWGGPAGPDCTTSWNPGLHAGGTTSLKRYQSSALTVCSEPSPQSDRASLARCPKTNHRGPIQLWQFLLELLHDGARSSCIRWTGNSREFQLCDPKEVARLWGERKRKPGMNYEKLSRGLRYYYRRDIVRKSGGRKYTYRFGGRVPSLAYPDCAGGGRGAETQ
# Method in brief: as §1
# ELF3 = molecular target: T7, ELF3 (Homo sapiens, UniProt P78545 1-371)
# T7 sequence: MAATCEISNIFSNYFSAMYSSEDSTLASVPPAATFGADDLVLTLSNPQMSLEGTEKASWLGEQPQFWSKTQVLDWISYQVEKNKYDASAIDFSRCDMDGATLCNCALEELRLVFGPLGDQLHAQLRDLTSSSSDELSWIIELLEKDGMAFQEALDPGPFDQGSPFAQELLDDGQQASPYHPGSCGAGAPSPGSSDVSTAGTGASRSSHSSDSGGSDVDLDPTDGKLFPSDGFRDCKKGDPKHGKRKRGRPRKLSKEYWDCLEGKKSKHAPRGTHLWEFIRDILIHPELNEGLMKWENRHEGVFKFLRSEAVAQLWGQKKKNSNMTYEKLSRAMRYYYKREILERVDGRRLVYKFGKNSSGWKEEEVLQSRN
# Method in brief: as §1
# ETV1 = ETV1 (Homo sapiens, UniProt P50549 1-477)
# Chain of ETV1 (P50549 whole entry): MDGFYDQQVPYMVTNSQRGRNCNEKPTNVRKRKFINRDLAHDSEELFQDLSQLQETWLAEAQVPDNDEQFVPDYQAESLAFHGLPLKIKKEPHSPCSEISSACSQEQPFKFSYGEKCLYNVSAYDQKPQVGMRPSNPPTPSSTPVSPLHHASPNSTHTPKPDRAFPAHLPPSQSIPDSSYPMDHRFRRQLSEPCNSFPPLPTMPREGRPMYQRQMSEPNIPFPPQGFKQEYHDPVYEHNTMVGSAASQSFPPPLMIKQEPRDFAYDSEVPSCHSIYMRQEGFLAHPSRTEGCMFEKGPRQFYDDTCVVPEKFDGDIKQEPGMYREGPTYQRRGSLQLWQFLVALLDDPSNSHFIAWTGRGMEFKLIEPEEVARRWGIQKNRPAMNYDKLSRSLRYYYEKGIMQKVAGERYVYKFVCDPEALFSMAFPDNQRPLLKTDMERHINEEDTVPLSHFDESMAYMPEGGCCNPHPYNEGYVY
# Method in brief: as §1
# ERF = molecular target: T8, ERF (Homo sapiens, UniProt P50548 1-548)
# T8 sequence: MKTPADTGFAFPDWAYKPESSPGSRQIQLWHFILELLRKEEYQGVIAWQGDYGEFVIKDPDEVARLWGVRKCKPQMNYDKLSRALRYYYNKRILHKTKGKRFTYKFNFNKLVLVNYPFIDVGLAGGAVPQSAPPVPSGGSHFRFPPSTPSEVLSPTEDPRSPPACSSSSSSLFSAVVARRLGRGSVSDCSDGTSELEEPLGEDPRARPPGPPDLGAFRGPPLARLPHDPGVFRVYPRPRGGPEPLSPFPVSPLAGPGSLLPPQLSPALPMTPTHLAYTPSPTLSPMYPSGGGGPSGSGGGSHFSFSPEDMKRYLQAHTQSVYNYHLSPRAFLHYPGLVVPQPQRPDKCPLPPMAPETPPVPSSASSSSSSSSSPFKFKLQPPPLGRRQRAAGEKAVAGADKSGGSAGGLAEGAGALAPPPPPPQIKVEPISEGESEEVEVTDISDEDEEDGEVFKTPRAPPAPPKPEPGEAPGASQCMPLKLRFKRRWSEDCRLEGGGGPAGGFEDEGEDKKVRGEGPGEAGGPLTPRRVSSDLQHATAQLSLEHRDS
# Method in brief: as §1
# SPDEF = molecular target: T9, SPDEF (Homo sapiens, UniProt O95238 1-335)
# T9 sequence: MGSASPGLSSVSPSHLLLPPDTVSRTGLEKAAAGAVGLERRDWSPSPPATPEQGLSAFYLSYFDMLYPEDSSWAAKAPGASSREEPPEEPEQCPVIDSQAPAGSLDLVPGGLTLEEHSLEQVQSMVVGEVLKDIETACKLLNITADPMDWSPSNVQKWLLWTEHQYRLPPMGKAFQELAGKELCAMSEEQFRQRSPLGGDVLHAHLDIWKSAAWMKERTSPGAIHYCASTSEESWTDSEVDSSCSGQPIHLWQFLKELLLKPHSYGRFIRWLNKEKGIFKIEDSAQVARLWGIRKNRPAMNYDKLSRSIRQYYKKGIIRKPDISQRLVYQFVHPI
# Method in brief: as §1
# ETV3 = molecular target: T10, ETV3 (Homo sapiens, UniProt P41162-2 1-143)
# T10 sequence: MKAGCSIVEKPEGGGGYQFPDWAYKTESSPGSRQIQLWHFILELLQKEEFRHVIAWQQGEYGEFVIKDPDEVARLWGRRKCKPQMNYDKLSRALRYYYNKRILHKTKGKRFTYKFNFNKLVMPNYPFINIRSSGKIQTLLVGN
# Method in brief: as §1
# ETV7 = molecular target: T11, ETV7 (Homo sapiens, UniProt Q9Y603 1-341)
# T11 sequence: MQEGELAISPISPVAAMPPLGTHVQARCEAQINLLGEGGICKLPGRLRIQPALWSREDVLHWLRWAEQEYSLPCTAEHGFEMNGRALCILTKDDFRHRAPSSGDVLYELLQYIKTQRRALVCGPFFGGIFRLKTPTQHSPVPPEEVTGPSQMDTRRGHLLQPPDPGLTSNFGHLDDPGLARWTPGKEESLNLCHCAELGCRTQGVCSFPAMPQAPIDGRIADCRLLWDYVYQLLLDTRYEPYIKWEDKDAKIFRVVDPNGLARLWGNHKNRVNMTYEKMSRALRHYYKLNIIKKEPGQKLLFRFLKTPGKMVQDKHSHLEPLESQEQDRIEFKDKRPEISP
# Method in brief: as §1
# ETV6 = ETV6 (Homo sapiens, UniProt P41212 1-452)
# Chain of ETV6 (P41212 whole entry): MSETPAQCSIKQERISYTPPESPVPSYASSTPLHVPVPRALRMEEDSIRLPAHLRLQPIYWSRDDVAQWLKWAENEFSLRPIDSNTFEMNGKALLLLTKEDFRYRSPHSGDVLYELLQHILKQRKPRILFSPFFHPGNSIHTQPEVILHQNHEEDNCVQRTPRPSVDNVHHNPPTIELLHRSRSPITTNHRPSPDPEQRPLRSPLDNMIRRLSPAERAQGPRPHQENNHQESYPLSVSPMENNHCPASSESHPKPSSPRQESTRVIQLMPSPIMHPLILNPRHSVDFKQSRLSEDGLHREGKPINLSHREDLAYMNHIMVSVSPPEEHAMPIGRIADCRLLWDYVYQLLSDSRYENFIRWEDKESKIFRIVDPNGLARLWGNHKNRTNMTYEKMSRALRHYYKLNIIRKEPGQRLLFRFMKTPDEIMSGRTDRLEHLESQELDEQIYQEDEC
# Method in brief: as §1
Sequence,binding signal (ELK1),binding signal (GABPA),binding signal (ERG),binding signal (ELF1),binding signal (EHF),binding signal (SPIB),binding signal (FEV),binding signal (ETV5),binding signal (ELF4),binding signal (ETV2),binding signal (ELF3),binding signal (ETV1),binding signal (ERF),binding signal (SPDEF),binding signal (ETV3),binding signal (ETV7),binding signal (ETV6)
TCGTAT,"1.08 fold enrichment (6-mer frequency, TF over GST control)","1.01 fold enrichment (6-mer frequency, TF over GST control)","1.03 fold enrichment (6-mer frequency, TF over GST control)","1.03 fold enrichment (6-mer frequency, TF over GST control)","1 fold enrichment (6-mer frequency, TF over GST control)","1.07 fold enrichment (6-mer frequency, TF over GST control)","1.05 fold enrichment (6-mer frequency, TF over GST control)","1.02 fold enrichment (6-mer frequency, TF over GST control)","1.02 fold enrichment (6-mer frequency, TF over GST control)","1.12 fold enrichment (6-mer frequency, TF over GST control)","1.05 fold enrichment (6-mer frequency, TF over GST control)","1 fold enrichment (6-mer frequency, TF over GST control)","1.06 fold enrichment (6-mer frequency, TF over GST control)","1.05 fold enrichment (6-mer frequency, TF over GST control)","1.05 fold enrichment (6-mer frequency, TF over GST control)",,
CGGTTA,,"1.01 fold enrichment (6-mer frequency, TF over GST control)",,"1 fold enrichment (6-mer frequency, TF over GST control)","1.02 fold enrichment (6-mer frequency, TF over GST control)","1.02 fold enrichment (6-mer frequency, TF over GST control)","1.04 fold enrichment (6-mer frequency, TF over GST control)","1.05 fold enrichment (6-mer frequency, TF over GST control)",,"1.06 fold enrichment (6-mer frequency, TF over GST control)","1 fold enrichment (6-mer frequency, TF over GST control)",,,"1.15 fold enrichment (6-mer frequency, TF over GST control)",,"1 fold enrichment (6-mer frequency, TF over GST control)","1.09 fold enrichment (6-mer frequency, TF over GST control)"
